Screening results deposited in PubChem by The Scripps Research Institute Molecular Screening Center.
In the library only some 4.8% were active in any assay of this set; here they are far more common.
ssDAF12 agonist = activates DAF-12 receptor from parasite S. stercoralis | HEK293 ssDAF-12/GRIP1 lit1-tk-luc reporter, luminescence; % of 3 µM dafachronic acid response | activation, % at 6.8 µM | 1% of 370,000 active;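 active = activation above the mean over all tested compounds plus 3 SD, cut at about 0.9% in these data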;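 also: 0% = DMSO-only wells and 100% = 3 µM delta7-dafachronic acid wells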
hcDAF12 agonist = activators of H. contortus DAF-12 nuclear receptor | activation, % at 6.8 µM | 1.4% of 370,000 active | HEK293 hcDAF-12 lit1-tk-luc reporter, luminescence; 0% DMSO, 100% Δ7-dafachronic acid;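 active = activation above the mean of all tested compounds plus 3 SD, cut at about 5.5% in these data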;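 also: 100% = response to 3 µM Δ7-dafachronic acid high control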
hgDAF-12 ag = hgDAF-12 agonism, primary luciferase screen | HEK293 GAL4-hgDAF12 UAS-luciferase reporter, agonist luminescence; normalized to butyrate control | activation, % at 6.8 µM | 1.8% of 370,000 active | AID 687014;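 active = activation above a cutoff set at the mean of all screened compounds plus 3 SD, cut at about 10% in these data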;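 also: 0% = DMSO wells and 100% = sodium butyrate wells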
SMARCA2 activ = increases SMARCA2 function in MMTV reporter cells. MG213 cells, MMTV-luciferase reporter, dexamethasone, overnight. activation, % at 9.1 µM. 1% of 370,000 active; in the data active = activation above about 7.8%;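 also: 0% = vehicle wells and 100% = reference activator wells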
DAX1 inh-1 = inhibitors of human orphan nuclear receptor DAX1 (NR0B1) | inhibition, % at 6.75 µM | HEK293 Gal4-DAX1 luciferase reporter, luminescence | 0.99% of 340,000 active | P51843;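 active = inhibition above the mean over all tested compounds plus 3 SD, cut at about 4.2% in these data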;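 also: 0% = DAX1-transfected cells with DMSO and 100% = empty-vector control cells with DMSO; inhibition shows as a rise in luminescence from relieved DAX1 repression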
DAX1 inh-2 = DAX1 (NR0B1) inhibition, primary screen | HEK293T StAR-luciferase reporter, SF-1/DAX-1 repression relief | 1.1% of 370,000 active | AID 652010 | inhibition, % at 6.8 µM;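 active = inhibition above the mean over all tested compounds plus 3 SD, cut at about 3.6% in these data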;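 also: 0% = DAX-1 cells with DMSO and 100% = cells lacking DAX-1 with DMSO; higher inhibition means more luminescence from relief of DAX-1 repression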
LXR ag = counter-screen for hcDAF-12 agonists: agonists of human LXR-beta; HEK293 Gal4-LXR tk-luc reporter, luminescence, 24 h; normalized: DMSO 0%, positive control 100%; 3,400 tested, under 10 active; activation, % at 6.8 µM; AID 743027; shares compounds with hcDAF12 agonist;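 active = mean percent activation of the reporter above a cutoff set as the average over tested compounds plus their standard deviation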
Target sequence (P55055 whole entry, looked up, the tested form may be a part): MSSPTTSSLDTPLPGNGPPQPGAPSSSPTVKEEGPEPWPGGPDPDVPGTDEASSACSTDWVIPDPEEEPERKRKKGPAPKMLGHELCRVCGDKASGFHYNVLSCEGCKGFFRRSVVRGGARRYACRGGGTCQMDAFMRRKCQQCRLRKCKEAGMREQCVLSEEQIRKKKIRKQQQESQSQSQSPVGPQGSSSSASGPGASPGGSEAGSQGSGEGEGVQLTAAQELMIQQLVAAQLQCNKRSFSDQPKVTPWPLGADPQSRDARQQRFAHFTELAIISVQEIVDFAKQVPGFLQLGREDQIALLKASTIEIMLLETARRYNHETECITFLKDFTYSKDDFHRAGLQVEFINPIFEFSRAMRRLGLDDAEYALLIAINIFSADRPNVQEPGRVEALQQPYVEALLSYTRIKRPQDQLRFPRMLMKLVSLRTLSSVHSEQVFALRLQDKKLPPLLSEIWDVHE
hcDAF12 conf = hcDAF-12 agonism, confirmation assay; activation, % at 6.8 µM; AID 743032; 61% of 3,400 active; HEK293 hcDAF-12 lit1-tk-luc reporter, luminescence; % of Δ7-dafachronic acid response; shares compounds with hcDAF12 agonist;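 active = mean activation across triplicate tests above the threshold derived from the earlier primary screen, cut at about 5.5% in these data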;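 also: 0% = DMSO only wells and 100% = 3 µM Δ7-dafachronic acid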
Starred values were filed as active, the others as inactive; · = no result shown.

SMILES	ssDAF12 agonist	hcDAF12 agonist	hgDAF-12 ag	SMARCA2 activ	DAX1 inh-1	DAX1 inh-2	LXR ag	hcDAF12 conf
O=C1NCCCC1C(=O)N/N=C/c1ccccc1O (configuration not stated)	0.1	7.5*	2.1	-1.1	2.7	0.1	-0.2	1.6
Cc1ccc(NC(=O)c2noc3c2CCCCC3)cc1	1.2*	10.3*	11.5*	2.8	2.3	3.4	1.8	8.2*
O=C(Nc1ccccc1Cl)c1ccc(-c2ccccn2)s1	0.3	8.7*	10.6*	0.9	5.0*	2.1	0.6	3.4
O=C(CSc1ccc2ccccc2n1)c1ccccc1	1.4*	9.3*	10.1	2.8	0.8	1.1	0.3	8.2*
C[C@@H]1/C=C/CC(=O)N[C@H](c2ccc3ccccc3c2)[C@H](C)/C=C/CC(=O)N[C@@H]1c1ccc2ccccc2c1	-1.0	8.7*	-0.2	-0.4	·	-0.6	-0.2	1.7
COc1ccc(-c2nc3n(c2C)Cc2ccccc2-3)cc1	2.2*	9.9*	12.4*	5.3	4.0	1.2	0.8	7.5*
O=[N+]([O-])c1ccccc1-c1ccc(C(=S)N2CCCC2)o1	1.8*	9.4*	9.3	0.3	-1.4	2.0	0.7	9.7*
COc1ccc(OC)c(NC(=O)COC(=O)c2n[nH]c3ccccc23)c1	-1.3	0.3	0.2	0.3	-1.1	0.2	·	·
Cc1ccc(C(=O)Nc2ccn(Cc3ccc(F)cc3)n2)o1	0.4	6.9*	2.4	0.5	1.6	0.8	0.0	3.2
COc1ccc(C(=O)Nc2sc(C)c(C)c2CN2CC(C)OC(C)C2)cc1 (configuration not stated)	0.1	8.9*	10.7*	4.3	3.1	3.9*	0.0	4.1
CC(=O)c1cc(O)c2ccccc2c1O	0.4	10.4*	1.9	1.9	2.2	0.1	0.1	3.5
CCn1c2c(n(C(C)=O)c1=O)C=C(C(=O)N1CCCC1)C(C)C(c1ccccc1)=C2 (configuration not stated)	-0.6	-0.1	-0.2	-1.4	·	-1.2	·	·
Cc1ccc(C(=O)NCc2ccccc2F)cc1S(=O)(=O)N1CCCC1	-0.9	-2.2	0.2	-0.8	1.1	-0.1	·	·
CCC(C)[C@H](NC(=O)N1CC(=O)Nc2ccccc21)C(=O)N[C@H](Cc1c[nH]c2ccccc12)C(=O)O (some centres not stated)	0.2	8.0*	-0.3	0.3	0.6	-0.5	-0.3	3.1
FC(F)(F)c1ccccc1C(C#Cc1ccccc1)NCc1ccc2c(c1)OCO2 (configuration not stated)	-0.3	-2.2	0.2	-3.8	·	-0.9	·	·
C=CCn1c(SCc2ccc(C#N)cc2)nnc1-c1ccco1	-0.9	0.1	2.4	-3.9	·	-0.7	·	·
CN(C)c1nc(=NCc2ccco2)ss1	·	·	·	·	-1.8	·	·	·
COc1cccc(-c2nnc(SCc3nc4ccccc4s3)n2C)c1	0.3	5.3	1.7	1.9	0.6	0.7	·	·
CC(=O)c1c(C)nc(-c2ccc(Cl)cc2)nc1N=CN(C)C	1.0*	8.6*	6.9	7.1	3.6	2.8	0.7	8.6*
Cc1ccc2nc(NC(=O)c3cccs3)sc2c1	1.1*	10.2*	11.0*	-2.7	-1.8	2.6	1.5	5.9*
COc1ccc2c(c1)[nH]c1c(=O)n(N)cnc12	0.8	9.7*	0.8	-1.4	5.7*	0.8	-0.1	6.4*
CN(CC(=O)Nc1ccc(F)cc1)C(=O)CN1C(=O)NC2(CCCCC2)C1=O	-1.0	0.8	0.7	-1.7	0.6	0.0	·	·
CCC1CCCCN1CCCNC(=O)c1ccc2c(c1)NC(=O)CN2C (configuration not stated)	-0.8	8.8*	-0.4	5.1	0.8	-0.6	-0.3	-1.2
Cc1ccc(S(=O)(=O)CCC(=O)OCC(=O)c2c[nH]c3ccccc23)cc1	0.4	9.4*	5.3	-3.6	-0.5	-0.7	0.0	5.8*
O=[N+]([O-])c1ccc(OC2OCC(O)C(O)C2O)cc1 (configuration not stated)	-0.6	0.4	-0.2	-4.3	·	-0.8	·	·
Cc1cc(-c2nnc(CCC(=O)N(C)CCc3ccccc3)o2)no1	-1.5	-1.8	0.5	-3.5	1.6	0.8	·	·
